Results on 13 molecules are retold here after article PMC12864922, “TDP-43 directly inhibits mRNA accumulation in neurites through modulation of mRNA stability”.

Whole data set: some 9,900 sequences, median “r (bound/input frequency ratio)” near 0.7, cut for the highest 2% near 6.5. The sample as a whole holds a higher share of the highest values than the screen did.

The chains are these.
B1: ENSMUSG00000029636.187|Wasf3 (ssRNA)
RNA: GGGAGUUCUACAGUCCGACGAUCGCUUCGAUAUCCGCAUGCUAAAUUUUAAAAAGUACCUCACAAGAUAAACUUGAUUCAGCCAGUUGCCCGGGCAGAGACCUGACUUCCCCUCUCCUGCCCUGAUCCUUUUUACCAAAUGGCGAUUCCAUAGUCCUGGCUGAGGCAGGGGCUCAAAGUCCAGUGUCUGCUUUGCAAUUCUGGAAGGACAGCUGCUUAUUUAAAUAAGUCUGUGAUAUCCGCAGGCUUGGGUUACAGGGAGGACCUUGCAGAGGGACCAGGACACUGCCUUCCCUUAGGUGCACUCUUGCGGUCGCACUAGUGUGGAAUUCUCGGGUGUCAAGG
B2: ENSMUSG00000043670.284|Diras1 (ssRNA)
RNA: GGGAGUUCUACAGUCCGACGAUCGCUUCGAUAUCCGCAUGCUAGAGGGAGAGUGGGAGGUAGAAUGAGAGAGAGUGUGUAUUGGAAGGGAGAGAGAGAGUGUGAGAGAGUGUGAGAGAGAGACAGAGACAGAGAUAAAGGAGAUAAAGAGAGACAAAGACAUGGUCACAAAGAGACAGAGAAGCAGAAAGAAGGCUGAAGCCAGAUGACCAAGUAGGCCGGACCCCACUGUGUUCCCUUCUGUGUGCCAGGCACAGGGAGAGCCACAGCCUGAAGCCUGAGUCUGAGCAUAGCUGAGCCCUGACUCUUGCGGUCGCACUAGUGUGGAAUUCUCGGGUGUCAAGG
B3: ENSMUSG00000058297.292|Spock2 (ssRNA)
RNA: GGGAGUUCUACAGUCCGACGAUCGCUUCGAUAUCCGCAUGCUAAGAGAGAAAGAGAGAGAGAAUGAGAGAGAAUGAGAGAGAGAAUACCCGAGGGCCACCCUGAUGCCCAGGAAGAGUGAGGGCAGCCCCCUGUGUGGUGGAAGAGGCUGGGCAGCUAGCUACUGGGGACCUUGUGCUGAGGCUUCCAGGACAAAGCCCCAGUCUGGCUCUCCCCCAGCCUCUCAGGGGCACUGGCUGGUCACAUCCACUGAGUAUUGAUCGGUUGGACUUUAGGGAAGAGCCUCCUCCUUCCCAUUCCUUUCCUCUUGCGGUCGCACUAGUGUGGAAUUCUCGGGUGUCAAGG
B4: ENSMUSG00000043670.285|Diras1 (ssRNA)
RNA: GGGAGUUCUACAGUCCGACGAUCGCUUCGAUAUCCGCAUGCUAGAGUGGGAGGUAGAAUGAGAGAGAGUGUGUAUUGGAAGGGAGAGAGAGAGUGUGAGAGAGUGUGAGAGAGAGACAGAGACAGAGAUAAAGGAGAUAAAGAGAGACAAAGACAUGGUCACAAAGAGACAGAGAAGCAGAAAGAAGGCUGAAGCCAGAUGACCAAGUAGGCCGGACCCCACUGUGUUCCCUUCUGUGUGCCAGGCACAGGGAGAGCCACAGCCUGAAGCCUGAGUCUGAGCAUAGCUGAGCCCUGACCUCUACUCUUGCGGUCGCACUAGUGUGGAAUUCUCGGGUGUCAAGG
B5: ENSMUSG00000058297.287|Spock2 (ssRNA)
RNA: GGGAGUUCUACAGUCCGACGAUCGCUUCGAUAUCCGCAUGCUAAGAGAGAGAGAGAGAGAGAGAGAGAGAGAGAGAGAGAAAGAGAGAGAGAAUGAGAGAGAAUGAGAGAGAGAAUACCCGAGGGCCACCCUGAUGCCCAGGAAGAGUGAGGGCAGCCCCCUGUGUGGUGGAAGAGGCUGGGCAGCUAGCUACUGGGGACCUUGUGCUGAGGCUUCCAGGACAAAGCCCCAGUCUGGCUCUCCCCCAGCCUCUCAGGGGCACUGGCUGGUCACAUCCACUGAGUAUUGAUCGGUUGGACUUUACUCUUGCGGUCGCACUAGUGUGGAAUUCUCGGGUGUCAAGG
B6: ENSMUSG00000058297.290|Spock2 (ssRNA)
RNA: GGGAGUUCUACAGUCCGACGAUCGCUUCGAUAUCCGCAUGCUAAGAGAGAGAGAGAGAGAGAAAGAGAGAGAGAAUGAGAGAGAAUGAGAGAGAGAAUACCCGAGGGCCACCCUGAUGCCCAGGAAGAGUGAGGGCAGCCCCCUGUGUGGUGGAAGAGGCUGGGCAGCUAGCUACUGGGGACCUUGUGCUGAGGCUUCCAGGACAAAGCCCCAGUCUGGCUCUCCCCCAGCCUCUCAGGGGCACUGGCUGGUCACAUCCACUGAGUAUUGAUCGGUUGGACUUUAGGGAAGAGCCUCCUCCUUCUCUUGCGGUCGCACUAGUGUGGAAUUCUCGGGUGUCAAGG
B7: ENSMUSG00000043670.283|Diras1 (ssRNA)
RNA: GGGAGUUCUACAGUCCGACGAUCGCUUCGAUAUCCGCAUGCUAGAGAGGGAGGGAGAGUGGGAGGUAGAAUGAGAGAGAGUGUGUAUUGGAAGGGAGAGAGAGAGUGUGAGAGAGUGUGAGAGAGAGACAGAGACAGAGAUAAAGGAGAUAAAGAGAGACAAAGACAUGGUCACAAAGAGACAGAGAAGCAGAAAGAAGGCUGAAGCCAGAUGACCAAGUAGGCCGGACCCCACUGUGUUCCCUUCUGUGUGCCAGGCACAGGGAGAGCCACAGCCUGAAGCCUGAGUCUGAGCAUAGCUGAGCUCUUGCGGUCGCACUAGUGUGGAAUUCUCGGGUGUCAAGG
B8: ENSMUSG00000058297.293|Spock2 (ssRNA)
RNA: GGGAGUUCUACAGUCCGACGAUCGCUUCGAUAUCCGCAUGCUAAAAGAGAGAGAGAAUGAGAGAGAAUGAGAGAGAGAAUACCCGAGGGCCACCCUGAUGCCCAGGAAGAGUGAGGGCAGCCCCCUGUGUGGUGGAAGAGGCUGGGCAGCUAGCUACUGGGGACCUUGUGCUGAGGCUUCCAGGACAAAGCCCCAGUCUGGCUCUCCCCCAGCCUCUCAGGGGCACUGGCUGGUCACAUCCACUGAGUAUUGAUCGGUUGGACUUUAGGGAAGAGCCUCCUCCUUCCCAUUCCUUUCUGCCACCUCUUGCGGUCGCACUAGUGUGGAAUUCUCGGGUGUCAAGG
B9: ENSMUSG00000058297.289|Spock2 (ssRNA)
RNA: GGGAGUUCUACAGUCCGACGAUCGCUUCGAUAUCCGCAUGCUAAGAGAGAGAGAGAGAGAGAGAGAGAAAGAGAGAGAGAAUGAGAGAGAAUGAGAGAGAGAAUACCCGAGGGCCACCCUGAUGCCCAGGAAGAGUGAGGGCAGCCCCCUGUGUGGUGGAAGAGGCUGGGCAGCUAGCUACUGGGGACCUUGUGCUGAGGCUUCCAGGACAAAGCCCCAGUCUGGCUCUCCCCCAGCCUCUCAGGGGCACUGGCUGGUCACAUCCACUGAGUAUUGAUCGGUUGGACUUUAGGGAAGAGCCUCCUCUUGCGGUCGCACUAGUGUGGAAUUCUCGGGUGUCAAGG
B10: ENSMUSG00000032194.294|Kank2 (ssRNA)
RNA: GGGAGUUCUACAGUCCGACGAUCGCUUCGAUAUCCGCAUGCUAAUGGAUGAGAAACUGGGUUGGCUGGUGGGUAGAUGUCAUGAUGGAGUCUUUGCACGUGUAUGAAACAGAAAACCAAACUUCAGGACAGACAGCUGCUGGUGUCUCUGGAUGCUCACAGCCUAGGGCACAUUUGAAAGGUCGUGCUCUGAGCUGAGCCCUGAGUUCCAGCCUUGUAGCCAGCAAGGGAGUUUAUUUAAGGUUCUGGAAGCAUCAGCUAUGACCCAAAGCACACGCUCCUCAGAAAAGCCCCUGUUUCUGUCCUCUUGCGGUCGCACUAGUGUGGAAUUCUCGGGUGUCAAGG
B11: ENSMUSG00000042529.84|Kcnj12 (ssRNA)
RNA: GGGAGUUCUACAGUCCGACGAUCGCUUCGAUAUCCGCAUGCUACCCCACAAAACACAAGAAAACAUUAACAGGUGGUUCAAUUUUUAAAAUUCCUGGUGUGGGGACAGUUGGAAUUCUACUCAGCGCUGCCAGGCAAGCAGCUGGACGGAGAACCCUGAGGGUUCUCAGAGGUCUGUUUUCUCCCUCACGUGGGCCAGGGCCUUAAGCGAGUUGUCAUGCUUAAGGAUGAAUCAGGCUGCUUGUGACCAUGUUAACGAUUCUAAUAAAGUGUCUGGAUGUCUCUUGGGGGUGGGGCCCACUAGCUCUUGCGGUCGCACUAGUGUGGAAUUCUCGGGUGUCAAGG
B12: ENSMUSG00000061578.34|Ksr2|40:50;139:145;150:154 (ssRNA)
RNA: GGGAGUUCUACAGUCCGACGAUCGCUUCGAUAUCCGCAUGCUACCACUCAACUAGGACCAAACUGGGCCAGAGAGGGUCCCAACACACCACACAAGGAGCCACAGACUGAGCACACCACCUCGGACUGUGGAGACCAAGACACAUGCCCAGUGGGCAGACUCAGACUCACACGCUGGACCACACACACCGCAACACACUACACAUGGACAGGGCCAACUGCUAUCCUUCUGCCUGGACGAGCCAGCUGUGGAGUGUCCCAGCUGUGCUAUCCUGGAACACAGAACCAGGAUGGAACCAGAAACCUCUUGCGGUCGCACUAGUGUGGAAUUCUCGGGUGUCAAGG
B13: ENSMUSG00000061578.47|Ksr2|61:67;72:76 (ssRNA)
RNA: GGGAGUUCUACAGUCCGACGAUCGCUUCGAUAUCCGCAUGCUACGGACUGUGGAGACCAAGACACAUGCCCAGUGGGCAGACUCAGACUCACACGCUGGACCACACACACCGCAACACACUACACAUGGACAGGGCCAACUGCUAUCCUUCUGCCUGGACGAGCCAGCUGUGGAGUGUCCCAGCUGUGCUAUCCUGGAACACAGAACCAGGAUGGAACCAGAAACAAUACACCUGCUCCGUUGUCAAGGCUUCUAGGCCAAGGUCAGGGUAGGGAGGUGGGGUGGGUUAAACUUGCAAACAUCCUCUUGCGGUCGCACUAGUGUGGAAUUCUCGGGUGUCAAGG

TDP-43, sequence (Q13148 whole entry): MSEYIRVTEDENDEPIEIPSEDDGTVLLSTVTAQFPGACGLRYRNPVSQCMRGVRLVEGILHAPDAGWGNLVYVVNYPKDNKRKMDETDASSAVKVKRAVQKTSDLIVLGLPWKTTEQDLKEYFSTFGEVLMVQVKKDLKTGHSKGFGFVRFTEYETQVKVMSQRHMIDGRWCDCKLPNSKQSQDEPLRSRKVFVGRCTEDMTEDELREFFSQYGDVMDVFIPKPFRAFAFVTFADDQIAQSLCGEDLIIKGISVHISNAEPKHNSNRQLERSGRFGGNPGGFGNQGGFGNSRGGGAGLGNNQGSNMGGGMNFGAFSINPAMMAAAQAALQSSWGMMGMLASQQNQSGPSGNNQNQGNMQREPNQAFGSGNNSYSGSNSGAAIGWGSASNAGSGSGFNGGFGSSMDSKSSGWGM

This experiment addresses TDP-43 (Homo sapiens, UniProt Q13148 1-414). Kind of experiment: RNA Bind-n-Seq with designed 260-mer pool; 25 mM Tris-HCl, 150 mM KCl, 3 mM MgCl2, BSA (printed 500 mg/mL), 20 units/mL SUPERase IN; pH not stated; 500 nM RNA pool, 1 h, 4 C; TDP-43 5, 50, 500 nM; high values mean tight binding. The settings on record: protein: recombinant; tags: SBP (GST cleaved off with PreScission; pGEX-GST-SBP). The method, boiled down: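 Binding (R) is the ratio of each oligo's mapped-read-normalized abundance in the bound fraction to its abundance in the input. To obtain it, SBP-tagged recombinant TDP-43 (5, 50 or 500 nM) on streptavidin beads was incubated with 500 nM of an in vitro-transcribed 260-nt 3′ UTR oligo pool for 1 h at 4 °C in 25 mM Tris-HCl, 150 mM KCl, 3 mM MgCl2, BSA and SUPERase IN. The RNA retained after washing was released with biotin, then reverse transcribed, amplified by PCR and sequenced.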
As for B1, the binding signal is 0.317 R (bound/input frequency ratio). The same measure for B2: 5.75 R (bound/input frequency ratio); for B3: 6.42 R (bound/input frequency ratio); for B4: 6.66 R (bound/input frequency ratio). With B5, the binding signal is 7.5 R (bound/input frequency ratio). The same measure for B6: 8.79 R (bound/input frequency ratio). Regarding B7, the binding signal was 4.07 R (bound/input frequency ratio).

Consider B8, for which the binding signal is 2.36 R (bound/input frequency ratio).

In the case of B9, the binding signal is 7.91 R (bound/input frequency ratio). The same measure for B10: 0.914 R (bound/input frequency ratio); for B11: 1.71 R (bound/input frequency ratio). With B12, the binding signal is 1.07 R (bound/input frequency ratio). The same measure for B13: 0.292 R (bound/input frequency ratio).
